Screen size: about 5,500 compounds; about 2,000 (36%) were called active. Inconclusive results (about 18%) are left out. Cut-off read from the data, not from the text of the source: active = normalized growth mostly below about 0.91 (no sharp cut-off); inconclusive = no clear call, values can overlap the other calls; inactive = mostly above about 0.92. The list shows a part of the results.
Assay: chemical genetic growth profiling, strain panel (AID 1159580);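 note: tested at 20 µM; growth read once vehicle control cultures reached saturation at 30 °C; 1 = growth at the plate median or of vehicle wells; lower values mean less growth of the strain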
Conditions: growth OD

Measured: normalized growth

Nc1cc(-c2ccc(Cl)cc2)nc(N)n1
inactive: S. cerevisiae deletion strains, locus YAL013W, strain DEP1, active compounds read low 0.997 | S. cerevisiae deletion strains, locus YBR229C, strain ROT2, active compounds read low 0.991 | S. cerevisiae deletion strains, locus YDL101C, strain DUN1, active compounds read low 0.995 | S. cerevisiae deletion strains, locus YDL134C, strain PPH21, active compounds read low 0.959 | S. cerevisiae deletion strains, locus YDR150W, strain NUM1, active compounds read low 1.02 | S. cerevisiae deletion strains, locus YEL061C, strain CIN8, active compounds read low 0.995 | S. cerevisiae deletion strains, locus YGR078C, strain PAC10, active compounds read low 0.999 | S. cerevisiae deletion strains, locus YHR030C, strain SLT2, active compounds read low 0.963 | S. cerevisiae deletion strains, locus YHR087W, strain rtc3, active compounds read low 0.993 | S. cerevisiae deletion strains, locus YJL187C, strain SWE1, active compounds read low 1 | S. cerevisiae deletion strains, locus YJR043C, strain POL32, active compounds read low 0.982 | S. cerevisiae deletion strains, locus YJR075W, strain HOC1, active compounds read low 0.972 | S. cerevisiae deletion strains, locus YKL190W, strain CNB1, active compounds read low 0.965 | S. cerevisiae deletion strains, locus YLR039C, strain RIC1, active compounds read low 0.914 | S. cerevisiae deletion strains, locus YLR058C, strain SHM2 (second series), active compounds read low 0.993 | S. cerevisiae deletion strains, locus YLR085C, strain ARP6, active compounds read low 1.02 | S. cerevisiae deletion strains, locus YLR262C, strain YPT6, active compounds read low 0.85 | S. cerevisiae deletion strains, locus YML094W, strain GIM5, active compounds read low 1.03 | S. cerevisiae deletion strains, locus YMR219W, strain ESC1, active compounds read low 0.991 | S. cerevisiae deletion strains, locus YMR263W, strain SAP30, active compounds read low 0.996 | S. cerevisiae deletion strains, locus YNL153C, strain GIM3, active compounds read low 0.992 | S. cerevisiae deletion strains, locus YNL298W, strain CLA4 (second series), active compounds read low 0.992 | S. cerevisiae deletion strains, locus YNL322C, strain KRE1, active compounds read low 0.99 | S. cerevisiae deletion strains, locus YNR030W, strain Alg12, active compounds read low 1 | S. cerevisiae deletion strains, locus YOL006C, strain TOP1, active compounds read low 0.944 | S. cerevisiae deletion strains, locus YPL055C, strain LGE1, active compounds read low 1.02 | S. cerevisiae deletion strains, locus YPL241C, strain CIN2, active compounds read low 0.995 | S. cerevisiae deletion strains, locus YPR135W, strain CTF4, active compounds read low 0.939 | S. cerevisiae strains, strain wild type, active compounds read low 0.966
